# Data published in PubChem BioAssay AID1671448 (Corson Lab, School of Medicine, Indiana University, 2021).
# Screen size: about 20,000 compounds; about 660 (3.3%) were called active.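 How the source made its calls: active means enzyme reaction rate more than 3 SD below the solvent-only control wells on the same plate; inactive means the rest.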 This excerpt belongs to a sample that is enriched for actives.
# Target: Ferrochelatase, mitochondrial (Homo sapiens) (UniProt P22830)
# Assay: inhibitors of human ferrochelatase, primary screen, biochemical, purified FECH, Ni-mesoporphyrin absorbance (AID 1671448)
# Details: Ni-mesoporphyrin absorbance 550 nm, screened at 10 µM (by protocol)
# Ferrochelatase, mitochondrial (Homo sapiens), sequence (P22830 whole entry, looked up): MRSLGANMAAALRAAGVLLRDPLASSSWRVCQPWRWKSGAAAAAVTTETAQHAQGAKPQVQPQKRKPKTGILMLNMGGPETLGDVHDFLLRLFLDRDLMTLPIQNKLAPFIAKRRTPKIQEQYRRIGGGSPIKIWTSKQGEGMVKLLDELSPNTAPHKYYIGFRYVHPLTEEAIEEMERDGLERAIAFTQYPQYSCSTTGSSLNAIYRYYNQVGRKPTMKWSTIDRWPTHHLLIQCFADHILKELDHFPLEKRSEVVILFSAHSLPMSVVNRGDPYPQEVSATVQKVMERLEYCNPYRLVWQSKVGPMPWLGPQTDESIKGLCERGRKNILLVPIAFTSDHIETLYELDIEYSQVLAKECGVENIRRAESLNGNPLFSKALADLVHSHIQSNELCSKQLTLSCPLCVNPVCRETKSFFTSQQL
row,SMILES,outcome
1,Cc1cccc(CN2CCCN(CC(=O)NCc3ccc(Cl)cc3)S2(=O)=O)c1,inactive
2,COc1ccc(OC)c(Nc2nc(N(C)C)nc3c2cnn3-c2ccccc2)c1,inactive
3,Cc1ccc(-c2c(-c3ccccc3)ncn2CCN2CCCC2=O)c(F)c1,inactive
4,O=C(O)CSc1nnc(C2CCCNC2)n1-c1cccc(Cl)c1 (configuration not stated),inactive
5,O=C(Nc1nc2n(n1)C(c1ccccc1)C=C(c1ccc(Cl)cc1)N2)c1ccc(F)cc1 (configuration not stated),inactive
6,CCOC(=O)N1CCC(NCc2ccccc2-n2ccnc2C)CC1,inactive
7,CCc1c(C)nc2ncnn2c1Sc1ccc(NC(=O)Cc2cccs2)cc1,inactive
8,COc1ccccc1NC(=O)CN1CCN(Cc2ccccc2C)S1(=O)=O,inactive
9,CCC1(CC)CN(C(=O)c2nnc(COC)o2)CCO1,inactive
10,CCOC(=O)CCc1c(C)nc2nc(CNc3ccccc3F)[nH]n2c1=O,active
11,COc1ccc(CNC(=O)CN2c3ccc(C(C)C)cc3-c3ccccc3S2(=O)=O)cc1,active
12,CCc1cc(Sc2ccccc2NC(=O)c2ccc(Br)cc2)n2nc(C)nc2n1,inactive
13,CCCc1c(C)nc2ncnn2c1Sc1ccccc1NC(=O)c1cccs1,inactive
14,COc1ccc(N2C(=O)CCS2(=O)=O)cc1S(=O)(=O)Nc1cc(Cl)ccc1C,inactive
15,CCCN(CCC)C(=O)C1CCCN(c2ncnc3c2nc2n3CCCCC2)C1 (configuration not stated),inactive
16,COC(C)(C)Cn1ccnc1-c1ccc(Oc2ncccn2)cc1,inactive
17,COc1cccc(Cn2c(CNS(=O)(=O)c3cccc(Cl)c3)nc3cccnc32)c1,inactive
18,CCCc1c(C)nc2ncnn2c1Sc1ccc(NC(=O)C(C)(C)C)cc1,active
19,Nc1ccc(S(=O)(=O)Nc2cccc(Cl)c2)cc1S(N)(=O)=O,active
20,COc1ccc(CNc2nc3nc(CNc4ccc(C)c(Cl)c4)cc(=O)n3[nH]2)cc1,inactive
21,Cc1ccc(-c2cc(Nc3ccc(C(N)=O)cc3)nc(C)n2)cc1,inactive
22,CCC1=C(c2ccc(OC)cc2)S(=O)(=O)N(CC(=O)NCc2ccc(OC(C)C)cc2)C1=O,inactive
23,Cc1ccc(OCC(=O)Nc2cc(C)nn2-c2ncnc3c2cnn3-c2cccc(C)c2C)cc1,inactive

row,SMILES,outcome
1,Cc1ccc(C(=O)Nc2nc3n(n2)C(c2ccccc2)C=C(c2ccc(Cl)cc2)N3)cc1 (configuration not stated),inactive
2,COc1cccc2c1OCCCN(C(=O)[C@@H]1Cc3ccccc3N1)C2,inactive
3,Fc1ccc(-c2cc(CNc3nccc(C4CCCC4)n3)no2)cc1,inactive
4,O=C1CC(c2cccnc2)c2cnn(CC3CC3)c2N1 (configuration not stated),inactive
5,CCOC(=O)Cn1c(=O)n(-c2ccc(C)c(C)c2)c2nc(-c3ccccc3C)nc(C(N)=O)c21,inactive
6,c1ccc(C2CCN(CCn3ccnc3C3CC3)C2)cc1 (configuration not stated),inactive
7,Cc1noc(C)c1CN(C)Cc1ccc(C2CCCO2)s1 (configuration not stated),inactive
8,O=C(Nc1nc2n(n1)C(c1ccccc1Cl)C=C(c1ccccc1)N2)c1ccccc1F (configuration not stated),active
9,CNS(=O)(=O)c1ccc(C2NCCc3[nH]cnc32)cc1 (configuration not stated),inactive
10,O=S(=O)(NCCCc1nc2ccccc2o1)NCc1ccccc1,inactive
11,CC(C)(C)c1ccc(-c2nc3nc(CNc4ccccc4Cl)cc(=O)n3[nH]2)cc1,active
12,COc1ccc(NC2=NC(C(=O)Nc3cc(OC)ccc3OC)CC(=O)N2)cc1 (configuration not stated),inactive
13,Cc1nn(C)cc1-c1c(-c2ccccc2)ncn1CCNC(=O)c1ccncc1,inactive
14,O=C(C1CCCN(C2CCN(Cc3cccnc3)CC2)C1)N1CC=CC1 (configuration not stated),inactive
15,Cc1cc2cc(C(=O)NCCSCc3nc[nH]c3C)ccc2o1,inactive
16,O=C(NCc1ccccc1)c1nc(N2CCOCC2)c2oc3ccccc3c2n1,inactive
17,O=C1NC(c2cccnc2)(C2CCNCC2)C(=O)N1Cc1ccccc1F (configuration not stated),inactive
18,Cc1cc(C)n(CCNC(=O)c2cc(-c3ccccc3)n[nH]2)c(=O)n1,inactive
19,COc1ccc(-c2cc3n(n2)CCC(=O)N3Cc2ccc(C(=O)NCCN3CCCC3)cc2)cc1,inactive
20,COc1ccc(OC)c(S(=O)(=O)Nc2ccc(Sc3c(C)c(C)nc4ncnn34)cc2)c1,inactive
21,CCc1c(C)nc2ncnn2c1Sc1ccc(NS(=O)(=O)c2cc(OC)ccc2OC)cc1,inactive
22,CCC(C)N(Cc1ccsc1)C(=O)c1cn2c(n1)CNCC2 (configuration not stated),inactive
23,COc1ccc(N2C(=O)CCS2(=O)=O)cc1S(=O)(=O)Nc1ccc(C(C)C)cc1,inactive

row,SMILES,outcome
1,Cc1cc(C)nc(SC(C)c2n[nH]c(Cc3ccccc3)n2)n1 (configuration not stated),inactive
2,Cc1cc(C)c(-c2c(-c3ccccc3)ncn2CCOCCO)c(C)c1,inactive
3,CSC(C)(C)CC(C)NCC(=O)Nc1ccccc1C (configuration not stated),inactive
4,CC(COc1ccccc1)NCc1nnc(-c2ccccc2)o1 (configuration not stated),active
5,CCOC(=O)c1cccc(Nc2cc(-c3ccc(C)cc3)nc(C)n2)c1,inactive
6,Cc1cccc(C(C(=O)NC2CCN(S(C)(=O)=O)CC2)N(C)C)c1 (configuration not stated),inactive
7,Cc1ccc2nc(CNC(=O)Cc3ccc4c(c3)OCO4)[nH]c2c1,inactive
8,COCCN1CCCC(O)(CN2CCN(c3nc4ccccc4o3)CC2)C1=O (configuration not stated),inactive
9,CCCOc1cccc(-c2c(Nc3ccccc3)oc3c2c(=O)n(C)c(=O)n3C)c1,inactive
10,CCN(CC)CCNc1nc(Nc2cccc(C)c2)c2cnn(-c3ccccc3)c2n1,inactive
11,O=S(=O)(NCCn1c(-c2ccccc2)nc2cccnc21)c1ccc(C2CCCCC2)cc1,inactive
12,Cc1nnc(SCC(=O)N2CCC(C(O)C(C)C)CC2)s1 (configuration not stated),inactive
13,CCCc1cc(=O)n2[nH]c(CNc3ccc(C)cc3C)nc2n1,inactive
14,CCN(CC)Cc1cnc2c(C(=O)Nc3cccc4cc(C)oc34)cnn2c1,inactive
15,Cc1ccccc1C(C(=O)N1CCCOCC1)N(C)C (configuration not stated),inactive
16,CCOC(=O)Cn1c(=O)n(-c2ccc(C)c(C)c2)c2nc(-c3cccc(F)c3F)nc(C(N)=O)c21,inactive
17,Cc1ccccc1S(=O)(=O)N1CCN(Cc2nc3cccnc3n2-c2ccccc2)CC1,inactive
18,O=C(O)CC1CNCCN(C(=O)c2cccc(Oc3ccccc3)c2)C1 (configuration not stated),inactive
19,Cn1nc(-c2ccccc2)c(-c2ccccc2)c(C(=O)Nc2ccc(S(N)(=O)=O)cc2)c1=O,inactive
20,CCOc1ccc(CCNC(=O)CN2C(=O)C=C(CC(=O)OC)Nc3ccccc32)cc1OCC,inactive
21,CC(C)CCNC(=O)c1nc[nH]c1C(=O)NCC(C)(C)C,inactive
